Test results published in PubChem BioAssay (NCATS).
The list shows a part of the results. Inconclusive results are not listed. A number with no mark means an inactive call. Activity calls are given as the source filed them. Calls follow the shape of the dose curve; as a rule, active = well fitted inhibition curve with a large enough effect; inconclusive = small, poorly fitted or top-dose-only effect; inactive = flat fitted curve, though single readings scatter.

tested on: NanoLuc luciferase (engineered Oplophorus gracilirostris luciferase); test: Biochemical coelenterazine-based NLuc counterscreen for small molecule modulators of PMP22 gene expression - Km assay (AID 1508639); settings: secreted NLuc enzyme, coelenterazine luminescence, Km conditions; series mostly up to 57.5 µM; activity change, negative = inhibition: at the top concentration;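 as to activity change, negative = inhibition: substrate at 15 µM coelenterazine with 5 min compound preincubation before enzyme addition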
From the text: Assay Provider: Jim Inglese Ph.D. National Center for Advancing Translational Science, National Institutes of Health, Rockville, MD CMT is a heterogeneous group of neurological disorders that affect approximately 1 in 2,500 people. In particular, the most common form of CMT, CMT1A is genetically linked to the duplication of the PMP22 gene which leads to Schwann cell overexpression, thus manifesting itself as a typical case of dose-sensitive diseases. To identify small molecule compounds that can mediate the expression of PMP22 we developed a phenotypic assay screening strategy by utilizing genome editing techniques to construct Schwann cell lines containing novel reporter technology to monitor the transcriptional or translational regulation of PMP22. For high sensitivity we use a bioluminescent reporter system embedded in the 3' UTR of the PMP22 gene (S16(c9) Pmp22-F2sN) to identify compounds that inhibit gene expression. […] We can further discriminate the effect of all transcriptionally active molecules on PMP22 translation or stability with an assay that incorporates a short NLuc peptide (HiBiT) at the C-terminus of expressed PMP22 (S16(f8) PMP22-HiBiT) allowing alpha complementation and luminescence detection of membrane-associated PMP22 protein. These assays were screened against the NCATS Sytravon Library Collection. Miniaturization of these assays to 1536-well plate format for quantitative high throughput screening (qHTS) yielded rich data sets immediately from the qHTS assay (S16(c9) Pmp22-F2sN), when compared with data from a cell viability assay (Cell TiterGlo) to identify compounds that decreased the output signals through cellular toxicity to streamline the selection process of actives for subsequent characterization using the HiBiT assay (S16(f8) PMP22-HiBiT).
Biochemical Coelenterazine-based solution NLuc assay (Km assay) PROTOCOL TABLE (format as described by Inglese J, Shamu CE and Guy RK. 2007) SEQUENCE No. (e.g., 1, 2, 3, etc.); PARAMETER (e.g., Cells, Incubation, Reagent, etc.); VALUE and DESCRIPTION. 1. Reagent. Add 2 uL substrate per well into Greiner 1536-well white/solid bottom high base, medium binding plates. 2. Compounds. Library compounds and controls added at 23nL per well, transferred by Pin Tool. 3. Incubation. Incubate plates 5 min at ambient temperature. 4. Reagent. Add 2uL NLuc enzyme solution per well of Greiner 1536-well plates. 5. Incubation. Incubate plates at room temperature for 10 min., protect from light. 6. Detector. FLuc luminescence measured using CCD-based camera (Viewlux). NOTES (numbers refer to Sequence numbers above; values are from representative experiments) 1. Freshly prepared 15 uM Coelenterazine, 0.3M Sodium Ascorbate, 0.005M NaCl and 0.1% TritonX in PBS pH7.4, filtered through […]. 4. Enzyme was obtained by filtering media of S16 cells expressing secreted NLuc (Inglese et al. 2014) grown to 80-90% confluency in DMEM High Glucose, No Phenol Red media + 10% heat inactivated FBS + 1% Pen/Strep supplemented media6. Luminescence Read (Fluc): Clear filter; Exposure = 10 sec, Gain = High, Speed = Slow, Binning = 2X 6. Luminescence Read (Nluc): Clear filter; Exposure = 1 sec, Gain = High, Speed = Slow, Binning = 2X REFERENCES: 1. Inglese J, Shamu CE and Guy RK, Reporting data from high throughput screening of small molecule libraries, Nature Chemical Biology, 2007, 3(8): 438-441. doi.org/10.1038/nchembio0807-438 2. Yasgar A, Shinn P, Jadhav A, Auld DS, Michael S, Zheng W, Austin CP, Inglese J and Simeonov A, Compound Management for Quantitative High-Throughput Screening. J. Assoc. Lab. Auto., 2008, 13: 79-89. doi: 10.1016/j.jala.2007.12.004 3. Inglese, J., Dranchak, P., Moran, J. J., Jang, S. W., Srinivasan, R., Santiago, Y., Zhang, L., Guha, R., Martinez, N., MacArthur, R., Cost, G. J., and Svaren, J. (2014) Genome editing-enabled HTS assays expand drug target pathways for Charcot-Marie-tooth disease, ACS Chem Biol 9, 2594-2602.
% is scaled to controls: 0 for no effect and ±100 for the full control effect; potency is read from the fitted curve at half-maximal effect.

SMILES	Potency	activity change, negative = inhibition [%]
Cc1cccc(Nc2cc(C)nc(-n3nc(C)cc3C)n2)c1	9.68 µM (active)	–
Cc1ccc(CCNC(=O)C2CCN(c3nnc(-n4cccc4CNc4ccc(C)cc4)s3)CC2)cc1	–	4.33
CCOC(=O)c1c(C)[nH]c(CCC(=O)NCCCN2CCN(c3cc(C)ccc3C)CC2)c1C	–	-2.31
CC(=O)N1CCCc2cc(S(=O)(=O)N3CCCC(C(=O)N4CCN(c5cccc(Cl)c5)CC4)C3)ccc21 (stereo unspecified)	–	7.45
Cc1cc(OCC(=O)NCC2(N(C)C)CCCCC2)cc(C)c1Cl	–	2.33
CCC1CCCCN1CCCNC(=O)c1cc2c(Cl)nc3ccccc3c2s1 (stereo unspecified)	–	2.64
CC(C)(C)c1ccc(C(=O)NCC(c2ccco2)S(=O)(=O)c2ccc(F)cc2)cc1 (stereo unspecified)	–	7.58
CCc1ccc(C2CC(=O)c3c([nH]c(C(=O)OCc4ccc(C)cc4)c3C)C2)cc1 (stereo unspecified)	–	1.45
CCCS(=O)(=O)c1ncc(Cl)c(C(=O)Nc2scc(-c3ccccc3)c2C(=O)OCC)n1	–	-0.943
CCCn1c2ccccc2c2cnn(CC(=O)NCC3CCN(Cc4ccc(C)cc4)CC3)c(=O)c21	–	6.62
CCOC(=O)c1ccc(N2C(=O)c3n[nH]c(C)c3C2c2ccc(O)c(OC)c2)cc1 (stereo unspecified)	19.3 µM (active)	–
COc1cccc(NC(=O)CSC2=Nc3ccccc3C3=NC(CC(=O)NC4CCCCC4)C(=O)N23)c1 (stereo unspecified)	–	1.03
COc1ccc(-c2onc(C)c2C)cc1S(=O)(=O)NCC1CCN(Cc2cccc(F)c2)CC1	–	7.67
CCCn1c(=N)c(C(=O)NCc2ccccc2)cc2c(=O)n3cccc(C)c3nc21	–	-13.3
Cc1ccccc1CNC(=O)CSc1nnc(C)c2c(C)n(-c3ccccc3)nc12	–	-1.41
O=C(NCCCN1CCN(c2cccc(Cl)c2)CC1)c1nnc(Cc2ccc(F)cc2Cl)o1	–	-8.09

SMILES	Potency	activity change, negative = inhibition [%]
CCOC(=O)C1CCN(C(=O)CSc2c3c(nc4ccc(Cl)cc24)CCCC3)CC1	–	-3.72
O=C(c1ccc2c(c1)N(Cc1ccc(F)cc1)C(=O)c1ccccc1S2(=O)=O)N1CCN(c2ccccn2)CC1	1.93 µM (active)	–
O=C(c1ccc(C(F)(F)F)cc1)N1CCC(c2nc(-c3ccc(S(=O)(=O)N4CCCC4)cc3)no2)CC1	–	3.36
Cc1ccc(C)n1-c1nnc(N2CCC(C(=O)NCc3ccccc3Cl)CC2)s1	–	2.9
Cc1ccc(OCCSc2nc3ccc(NC(=O)COc4ccc(C)cc4)cc3s2)cc1	–	-1.1
CCOCCCNC(=O)c1c(NC(=O)c2nc(SC)ncc2Cl)sc2c1CCCC2	–	2.95
COc1ccc(CCNC(=O)c2cc(=O)c3c(C)cc(C)cc3o2)cc1OC	0.273 µM (active)	–
Cc1nnc(SCC(=O)NCc2ccccc2Cl)c2nn(-c3ccccc3)c(C)c12	–	-7.95
CCOc1ccc(NC(=O)c2c(NC(=O)Cc3ccccc3)sc3c2CCC(C)C3)cc1 (stereo unspecified)	17.2 µM (active)	–
CCC1=Nc2cc(C(=O)NCCCOC(C)C)ccc2Sc2ccc(C)cc21	–	-0.336
Cc1cc(F)ccc1NS(=O)(=O)c1ccc(-n2cccn2)cc1	13.7 µM (active)	–
CCCCOc1ccc(CN2C(=O)C(=O)c3cc(Br)cc(C)c32)cc1OC	–	0.323
CCOC(=O)c1ccc(NC(=O)CSc2nc3c([nH]c4ccccc43)c(=O)n2C)cc1	–	-8.06
COc1ccccc1Nc1c2c(nc3ccc(NC(=O)/C=C/c4cc(OC)c(OC)c(OC)c4)cc13)CCCC2	1.93 µM (active)	–
CCOC(=O)c1c(C)[nH]c(CCC(=O)NCCCN2CCN(c3cccc(Cl)c3)CC2)c1C	–	-1.54
